Some test systems named below: SK-MEL-2 melanoma; EKVX NSCLC; SN12C renal; UO-31 renal; TK-10 renal; ACHN renal; CAKI-1 renal; A498 renal; CCRF-CEM leukemia; MOLT-4 leukemia; RPMI-8226 leukemia; OVCAR-8 ovarian; OVCAR-5 ovarian; OVCAR-4 ovarian; SK-OV-3 ovarian; IGROV1 ovarian; OVCAR-3 ovarian; HS 578T breast; NCI/ADR-RES ovarian.
Assay in all cases: NCI-60 one-dose screen, 48 h (100 = growth as untreated, 0 = no growth, -100 = all killed)
Common to all, as to conditions: 10 µM unless noted

Molecules are shown by their SMILES. This is part of a sample that, as a whole, favours compounds with a hit. Of some 83,000 tested, about 20% had one in any assay.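 Treatment: one concentration, 48 hours, 96-well format. Scoring: percent growth, with anything below 10 considered active.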 Unmarked numbers belong to inactive results. Calls of active or inactive are those of the source.

As for `COc1cccc(-c2nc3sccn3c2-c2ccnc(NCCNS(=O)(=O)c3cccc(Cl)c3)c2)c1`, the growth in the assay on SK-MEL-2 melanoma is 51.8%; in the assay with EKVX NSCLC, 45.8%; in the assay with SN12C renal it was 36.3%; in the assay on UO-31 renal it was 12.9%; in the assay on TK-10 renal, 59.7%; in the assay on ACHN renal, 30.5%. In addition, the growth in the assay with CAKI-1 renal was 25.9%; in the assay on A498 renal, 44.1%; with CCRF-CEM leukemia it was 24%; in the assay with MOLT-4 leukemia it was 30.4%; in the assay with RPMI-8226 leukemia it was -4.85% (active); with OVCAR-8 ovarian it was 21.4%. Also, the growth in the assay with OVCAR-5 ovarian was 89.6%; in the assay with OVCAR-4 ovarian it was 34%; in the assay with SK-OV-3 ovarian, 65.6%; in the assay on IGROV1 ovarian it was 41.8%; in the assay with OVCAR-3 ovarian, 48.2%; in the assay with HS 578T breast, 38.6%. Also, the growth with NCI/ADR-RES ovarian is 22.7%.
Consider `Cc1cccc(NC(=O)N/C(N)=N/c2nc(C)c(C)s2)c1`, for which the growth is 43.7% in the assay on SK-MEL-2 melanoma; 55.8% with EKVX NSCLC; 57.6% in the assay on SN12C renal; 64.3% in the assay on UO-31 renal; 96.3% with TK-10 renal; 63.4% with ACHN renal. For the same compound, the growth with CAKI-1 renal was 30.6%; in the assay on A498 renal, 20%; with CCRF-CEM leukemia, 53.5%; with MOLT-4 leukemia it was 21.9%; in the assay on RPMI-8226 leukemia, 28.8%; in the assay with OVCAR-8 ovarian, 58%. For the same compound, the growth in the assay on OVCAR-5 ovarian is 82.3%; in the assay on OVCAR-4 ovarian, 76%; in the assay on SK-OV-3 ovarian, 65.6%; with IGROV1 ovarian, 47.5%; with OVCAR-3 ovarian, 39.8%; in the assay with HS 578T breast, 43.9%. The growth in the assay on NCI/ADR-RES ovarian was 25.3%.
Take `N#Cc1c(N)nc2c(C#N)c(NC(=O)c3ccccc3)nn2c1-c1ccccc1`: the growth in the assay on SK-MEL-2 melanoma was 101%; with EKVX NSCLC, 71.9%; in the assay on SN12C renal, 91.7%; with UO-31 renal, 61.3%; with TK-10 renal it was 135%; with ACHN renal it was 89.6%. Also, the growth with CAKI-1 renal was 91%; with A498 renal it was 59.1%; with CCRF-CEM leukemia, 57.2%; in the assay with MOLT-4 leukemia it was 74.9%; with RPMI-8226 leukemia, 44.1%; with OVCAR-8 ovarian it was 77%. For the same compound, the growth is 105% in the assay on OVCAR-5 ovarian; 88.8% in the assay with OVCAR-4 ovarian; 96.8% with SK-OV-3 ovarian; 59.1% in the assay on IGROV1 ovarian; 89.5% in the assay on OVCAR-3 ovarian; 94.7% with HS 578T breast. In addition, in the assay on NCI/ADR-RES ovarian, the growth is 85.5%.
In the case of `COc1cc(/C=N/NC(=O)Cn2c(C(C)C)nc3ccccc32)ccc1O`, the growth was 105% in the assay with SK-MEL-2 melanoma; 103% with EKVX NSCLC; 94.7% with SN12C renal; 84.5% with UO-31 renal; 106% with TK-10 renal; 99.6% in the assay with ACHN renal. For the same compound, the growth in the assay on CAKI-1 renal was 91.8%; in the assay on A498 renal, 81.9%; in the assay on CCRF-CEM leukemia, 94.5%; in the assay on MOLT-4 leukemia, 93.6%; in the assay with RPMI-8226 leukemia, 87%; in the assay with OVCAR-8 ovarian, 98.8%. In addition, the growth is 94.6% in the assay on OVCAR-5 ovarian; 108% in the assay with OVCAR-4 ovarian; 100% with SK-OV-3 ovarian; 91.1% with IGROV1 ovarian; 108% in the assay on OVCAR-3 ovarian; 98.2% in the assay with HS 578T breast. Also, the growth with NCI/ADR-RES ovarian was 99.3%.
For `C=CCNc1nc(NN2C(=O)c3cccc4cccc(c34)C2=O)nc(-n2cnc3ccccc32)n1`, the growth in the assay with SK-MEL-2 melanoma was 98.9%; in the assay on EKVX NSCLC, 62.8%; with SN12C renal, 60.4%; in the assay with UO-31 renal, 14.3%; with TK-10 renal, 102%; with ACHN renal, 64.8%. Also, the growth in the assay with CAKI-1 renal is 51.5%; in the assay on A498 renal, 32.4%; with CCRF-CEM leukemia, 83.8%; in the assay with MOLT-4 leukemia, 56%; with RPMI-8226 leukemia, 65.7%; in the assay on OVCAR-8 ovarian, 81.5%. For the same compound, the growth in the assay on OVCAR-5 ovarian was 77.2%; in the assay on OVCAR-4 ovarian it was 52.5%; in the assay with SK-OV-3 ovarian it was 40.9%; in the assay with IGROV1 ovarian, 46.7%; with OVCAR-3 ovarian it was 84.5%; in the assay with HS 578T breast, 35.9%. In addition, the growth in the assay with NCI/ADR-RES ovarian is 72%.
Consider `NC(=O)c1ccc[n+]([C@@H]2O[C@H](COP(=O)([O-])OP(=O)(O)OC[C@H]3O[C@@H](n4cnc5c(N)ncnc54)[C@H](O)[C@@H]3O)[C@@H](O)[C@H]2O)c1`, for which the growth with SK-MEL-2 melanoma is 137%; in the assay with EKVX NSCLC, 106%; in the assay on SN12C renal, 107%; with UO-31 renal it was 105%; in the assay with TK-10 renal, 120%; in the assay with ACHN renal, 106%. Besides, the growth was 98.3% with CAKI-1 renal; 97.2% in the assay with A498 renal; 95.4% in the assay on CCRF-CEM leukemia; 108% in the assay on MOLT-4 leukemia; 97.6% with RPMI-8226 leukemia; 96.8% in the assay on OVCAR-8 ovarian. Moreover, the growth is 107% with OVCAR-5 ovarian; 106% in the assay with OVCAR-4 ovarian; 113% in the assay with SK-OV-3 ovarian; 109% in the assay with IGROV1 ovarian; 107% in the assay with OVCAR-3 ovarian; 107% in the assay with HS 578T breast. Also, in the assay with NCI/ADR-RES ovarian, the growth was 99.2%.
For the compound `Cc1nn(-c2ccccc2)c(Cl)c1/C=C(/NC(=O)c1ccccc1)c1nc2ccccc2[nH]1`, the growth in the assay on SK-MEL-2 melanoma was 111%; in the assay on EKVX NSCLC it was 94.4%; with SN12C renal it was 91.2%; with UO-31 renal it was 80.2%; in the assay on TK-10 renal, 106%; in the assay with ACHN renal, 92.4%. For the same compound, the growth with CAKI-1 renal was 84.1%; in the assay on A498 renal it was 88.2%; in the assay on CCRF-CEM leukemia, 86.5%; in the assay on MOLT-4 leukemia, 79.9%; in the assay with RPMI-8226 leukemia, 91.6%; in the assay with OVCAR-8 ovarian, 102%. Further, the growth in the assay on OVCAR-5 ovarian was 101%; in the assay with OVCAR-4 ovarian it was 106%; with SK-OV-3 ovarian, 95.4%; with IGROV1 ovarian, 96.8%; in the assay on OVCAR-3 ovarian it was 120%; in the assay with HS 578T breast, 115%. Also, in the assay with NCI/ADR-RES ovarian, the growth is 101%.
As for `O=c1oc2ccccc2c(Cl)c1Cl`, the growth with SK-MEL-2 melanoma is 54.7%; in the assay with EKVX NSCLC, 106%; in the assay on SN12C renal, 17.9%; in the assay on UO-31 renal, 62.3%; in the assay on TK-10 renal it was 94.3%; with ACHN renal, 80.7%. Also, the growth in the assay with CAKI-1 renal was 83.4%; in the assay with A498 renal it was 112%; in the assay on CCRF-CEM leukemia, 18.9%; in the assay with MOLT-4 leukemia it was 37.5%; in the assay on RPMI-8226 leukemia, 40.6%; in the assay on OVCAR-8 ovarian it was 61%. Besides, the growth was 88.1% in the assay with OVCAR-5 ovarian; 91.7% with OVCAR-4 ovarian; 94.7% with SK-OV-3 ovarian; 47.5% in the assay on IGROV1 ovarian; 103% in the assay with OVCAR-3 ovarian; 85% with HS 578T breast. The growth with NCI/ADR-RES ovarian was 86.4%.

Values taken from PubChem BioAssay (NCI).
